Assay outcomes deposited in PubChem BioAssay by National Center for Advancing Translational Sciences (NCATS).
The list is not random: actives were taken first. Their share in the collection is about 6.9%.
SW480 rereplic: inducers of DNA re-replication in SW480 colon cancer cells; SW480 DNA re-replication, Hoechst DNA content imaging, 48 h; Potency, µM (top dose mostly 46.1 µM), for inactives: at the top dose re-replication activation, actives largely listed as activators; actives 1.8% (n = 340,000); AID 624297; also: potency is read from the fitted curve at half-maximal effect; % of control where 0% means no effect; nearly all actives have a fitted effect of over 55% in size
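Hoechst fluorescence of nuclei (405 nm excitation, 500-530 nm emission) measured by plate-scanning imager after 48 hr compound exposure at 37 C; re-replication scored as increased number of nuclei with elevated intensity.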
KB-3-1 cytotox: kills parental KB-3-1 adenocarcinoma cells. KB-3-1 viability, CellTiter-Glo ATP luminescence, 72 h. AID 1347075. actives 1.4% (n = 400,000). Potency, µM (titrated, usually from 46.1 µM), hits mostly cytotoxic; also: potency is read from the fitted curve at half-maximal effect; % is scaled to controls: 0 for no effect and ±100 for the full control effect; nearly all actives have a fitted effect of over 60% in size
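Using CellTiter-Glo luminescence, growth of non-resistant KB-3-1 adenocarcinoma cells is assessed 72 h after pin-tool compound addition at 37 °C. Normalized responses across the concentration series yield fitted curves.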
Giardia killer: Giardia lamblia killing. Giardia lamblia trophozoite viability. activity change, % at 7.66 µM, hits read low. actives 0.15% (n = 340,000). AID 540267; in the data active = activity change below about -80%; inconclusive = between about -30% and that limit;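 also: parasites exposed to compound for two days anaerobically before the ATP read; % is scaled to controls: 0 for no effect and ±100 for the full control effect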
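Anaerobic 48 hrs incubation at 37 deg C of 100 trophozoites/well with test compounds; ATPLite 1-Step luminescence, 15-30 min RT, reports cellular ATP as viability.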
KB-V1 cytotox: KB-V1 MDR subline cytotoxicity. AID 1347076. Potency, µM (highest dose often 46.1 µM), usual class: cytotoxic. actives 3.4% (n = 400,000). KB-V1 MDR cells viability, CellTiter-Glo, 72 h; also: potency is read from the fitted curve at half-maximal effect; % is scaled to controls: 0 for no effect and ±100 for the full control effect; nearly all actives have a fitted effect of over 60% in size
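qHTS viability screen in drug-selected KB-V1 MDR cells: 72 h compound treatment at 37 degrees C, ATP luminescence end point.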
MCF10A rerep: DNA re-replication induction in MCF 10a cells | MCF 10A DNA re-replication, Hoechst nuclear intensity, 48 h | Potency, µM (top dose mostly 46.1 µM), without a hit: at the top dose activity, positive = re-replication, actives largely listed as activators | actives 2.9% (n = 350,000) | AID 624296; also: potency is read from the fitted curve at half-maximal effect; % of control where 0% means no effect; nearly all actives have a fitted effect of over 50% in size
ASM inhibitor: inhibitors of human secretory acid sphingomyelinase; placental ASM, HMU-PC fluorogenic substrate, 60 min; actives 0.006% (n = 340,000); AID 504937; Potency, µM (doses to about 57.5 µM), without a hit: top-dose activity change, negative = inhibition, most hits filed as inhibitors; P17405; also: potency is read from the fitted curve at half-maximal effect
Target sequence (P17405 47-631 limits assumed): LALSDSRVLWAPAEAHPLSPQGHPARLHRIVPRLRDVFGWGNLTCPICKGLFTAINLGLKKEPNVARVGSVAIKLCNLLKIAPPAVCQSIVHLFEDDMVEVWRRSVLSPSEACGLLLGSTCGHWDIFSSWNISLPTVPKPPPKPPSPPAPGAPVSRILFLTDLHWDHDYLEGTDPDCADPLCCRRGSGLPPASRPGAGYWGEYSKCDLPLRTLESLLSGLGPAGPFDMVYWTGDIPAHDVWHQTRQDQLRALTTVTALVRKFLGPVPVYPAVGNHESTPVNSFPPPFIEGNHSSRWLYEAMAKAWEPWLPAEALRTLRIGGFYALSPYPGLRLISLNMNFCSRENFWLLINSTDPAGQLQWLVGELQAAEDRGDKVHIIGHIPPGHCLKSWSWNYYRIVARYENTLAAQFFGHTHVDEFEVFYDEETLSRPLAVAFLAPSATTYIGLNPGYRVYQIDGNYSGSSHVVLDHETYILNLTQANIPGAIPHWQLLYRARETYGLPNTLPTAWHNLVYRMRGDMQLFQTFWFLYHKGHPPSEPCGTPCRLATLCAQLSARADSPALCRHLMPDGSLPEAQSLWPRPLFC
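Steps: dispense placental human ASM, pin compound, wait 10 min at room temperature, add HMU-PC0 substrate at 9 uM final, incubate 60 min at 37 °C, add stop solution raising pH to 10, read fluorescence.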
Starred values were filed as active, the others as inactive; i = inactive; ? = inconclusive; nt = no result shown; [ ] = dose if it differs, or a comment. Unless noted, calls follow the shape of the dose curve; as a rule, active = well fitted curve in the direction sought with a large enough effect; inconclusive = small, poorly fitted or top-dose-only effect, or another doubt; inactive = no such curve, though single readings can be large; an effect the other way counts as inactive or inconclusive.

SMILES	SW480 rereplic	KB-3-1 cytotox	Giardia killer	KB-V1 cytotox	MCF10A rerep	ASM inhibitor
N#Cc1ccc(-c2ccccc2)nc1SCC(=O)c1cc2ccccc2oc1=O	?	i	-15	i	5µM*	5%
Cc1sc(NC(=O)C2=COCCO2)nc1-c1ccc(Cl)cc1	-2%	i	2	i	?	1%
COc1ccc(-c2cc(-c3ccc(O)cc3)nc(N)c2C#N)cc1OC	17%	?	-2	?	?	i
Cc1ccc(OC(=O)c2oc3ccc(F)cc3c2C)c(C)c1	18µM*	i	5	i	?	-7%
O=C(NCC1(c2ccccc2)CCCC1)C(=O)Nc1cccc(C(F)(F)F)c1	nt	i	nt	i	nt	nt
O=c1cc(O)c2c(=O)n(Cc3ccccc3)c3ccccc3c2o1	12%	i	-11	6.5µM*	?	17%
CC(C)c1ccc(NS(=O)(=O)c2ccc3nc(-c4ccccc4)[nH]c3c2)cc1	nt	i	nt	i	nt	nt
CCOc1cc(CNCCSc2nnnn2C)cc(Br)c1OCc1ccc(F)cc1	?	?	8	18µM*	28%	-3%
CC(C)(C)Sc1ccc(/C=N/O)cc1[N+](=O)[O-]	2%	i	42	23µM*	4%	-8%
CCOc1ccccc1N(CC(=O)Nc1ccccc1F)S(=O)(=O)c1ccccc1	?	i	8	?	0.58µM*	-3%
COc1ccc(-c2cc(N3CCCC3)n3ncnc3n2)cc1	-7%	i	16	?	-4%	-1%
CCCCCCCCNC(=O)c1cnccn1	?	i	11	i	5%	5%
Cc1ccc(S(=O)(=O)N2CCN(c3ncnc4sccc34)CC2)cc1C	8%	?	6	5.2µM*	?	-2%
Cn1c(=O)c2c(SCC(=O)N3CCOCC3)nc(-c3ccccc3F)nc2n(C)c1=O	-5%	i	14	?	0%	-3%
O=C1OCC2=C1C(c1cccc(Cl)c1)CC(=O)N2c1ccc(C(F)(F)F)cc1 (centres undefined)	nt	i	nt	i	nt	nt
COc1cc(C=c2c3ccccc3n3c2cc(-c2ccccc2)[n+]3C)cc(OC)c1OC	?	?	0	?	?	-9%
CC(=O)C1=C(O)CC(c2ccccc2)CC1=NCCc1ccccc1 (centres undefined)	0%	i	4	?	3%	-1%
CCc1c(C)sc(NC(=O)CCc2ccc(OC)cc2)c1C(N)=O	0%	i	6	21µM*	-5%	4%
O=C(c1ccccc1)N(Cc1cccnc1)C1(C(=O)Nc2ccccc2)CCCCC1	?	?	2	10µM*	16%	8%
C/C(=N/NC(=O)CSc1nc2ccccc2s1)c1ccncc1	-1%	i	23	i	29%	-2%
COc1ccc(-c2ccccc2[C@H]2[C@@H]3C=CC[C@@H](C)[C@@H]3C(=O)N2Cc2ccccc2)cc1	?	i	17	i	23µM*	-9%
COc1cccc(-c2nnc(NC(=O)c3ccc(Cl)s3)o2)c1	25%	?	9	i	6.5µM*	-1%
O=C(CCOc1ccccc1)Nc1ccc(Cl)c(S(=O)(=O)N2CCOCC2)c1	0%	i	-7	i	10%	-1%
CCc1ccc(CNC(=O)c2cnc3c(C)cccn3c2=O)cc1	nt	i	nt	i	nt	nt
COc1ccc(-n2nc([N+](=O)[O-])c(=NCCc3ccc(Cl)cc3)n2O)cc1	1%	i	-84*	i	-4%	-9%
SMILES	SW480 rereplic	KB-3-1 cytotox	Giardia killer	KB-V1 cytotox	MCF10A rerep	ASM inhibitor
Cc1ccc2nc(-c3ccc(Cl)cc3)cc(C(=O)OCC(=O)c3ccccc3)c2c1	nt	i	nt	?	nt	nt
COc1ccc(-c2cc(C(F)(F)F)n3nc(C(=O)NCCCn4ccnc4)cc3n2)cc1	?	i	5	i	13µM*	i
O=S(=O)(c1ccc(Cl)cc1)c1nnn2c1nc(N1CCCCC1)c1sccc12	nt	i	nt	i	nt	nt
CC(=O)N1CCN(c2ccc(NC(=O)c3ccccc3)cc2)CC1	0%[9.22 µM]	i	-23	i	1%	4%
Oc1ccccc1C=Nc1cccc2ccccc12	-6%	i	-6	i	-2%	8%
COC(=O)Cn1ccc(N(C)C)c(C#N)c1=O	6.5µM*	i	-9	i	9.2µM*	2%
Cc1ccc(-c2noc(-c3ccc(N4CCCCC4C)c([N+](=O)[O-])c3)n2)cc1 (centres undefined)	nt	i	nt	i	nt	nt
O=C(CCc1nc2ccccc2c(=O)[nH]1)Nc1ccc(Cl)c(Cl)c1	-107%	i	3	21µM*	20%	-7%
COCCNc1oc(-c2ccc(C)cc2)nc1C#N	-173%	i	-10	23µM*	2%	9%
O=[N+]([O-])c1cccnc1Nc1ccc(Cl)cc1	nt	i	nt	i	nt	nt
O=C(Nc1c(Cl)cc2c(c1Cl)Cc1cc([N+](=O)[O-])ccc1-2)C(Cl)Cl	?	?	-4	?	18µM*	-5%
CC(=O)N1CCN(c2nnc(-c3ccc(C)cc3)c3ccccc23)CC1	-8%	i	13	?	9%	4%
CCc1ccccc1N(C(=O)c1snc(C(N)=O)c1N)C(C(=O)NCC1CCCO1)c1c[nH]c2ccccc12 (centres undefined)	?	?	-26	?	?	120%
CCOC(=O)/C=C/C(=O)Nc1cccc([N+](=O)[O-])c1	nt	?	8	i	3.7µM*	0%
Cc1c(-c2ccc(F)cc2)nc(N)c(C#N)c1-c1ccco1	-13%	i	2	i	?	134%
CCc1nc2c(OCCOc3ccc(F)cc3)cccn2c1N(C=O)Cc1ccc(OC)cc1	nt	i	nt	18µM*	nt	nt
Cc1cccc(NC(=O)c2ccccc2-c2ccccc2)c1	-3%	i	-18	i	19%	-3%
O=C(NCc1cccs1)c1nc2c(nnn2Cc2ccccc2Cl)c(=O)[nH]1	?	5.8µM*	-11	8.2µM*	?	-5%
CCOc1cc(-c2cc(-c3ccc(C)o3)nc(N)c2C#N)ccc1O	?	?	-2	23µM*	?	308%
Cc1ccc2c(/C=C/c3ccc(N(C)C)cc3)ccnc2c1C	nt	i	nt	?	nt	nt
CC(=O)c1cc2ccccc2c2ccccc12	nt	i	nt	i	nt	nt
Cc1cc(NCCCn2ccnc2)n2nc(C)c(-c3ccc(Cl)cc3)c2n1	3%	?	1	23µM*	21%	-1%
COc1ccc(N(C)C2=NS(=O)(=O)c3ccccc32)cc1	2.6µM*	?	13	i	5.8µM*	4%
